BoNT-A LC inh2 = blocks Botulinum neurotoxin A light chain protease; multiplex microsphere protease substrate cleavage, flow cytometry; inhibition, % at 10 µM; 0.17% of 360,000 active; AID 588499; further: plate controls were buffer without enzyme for full effect and enzyme alone for no effect
BH1578 lux ind = induces V. cholerae light production without autoinducers; V. cholerae BH1578 lux reporter, luminescence, 6 h; activation, % at 18.7 µM; 0.16% of 350,000 active; AID 588436; in the data active means activation mostly above about 9.7%, no sharp cut-off; inconclusive means no clear call, values can overlap the other calls; inactive means mostly below about 3.7%
MazEF act = increases E. coli MazEF RNase cleavage of RNA; activation, % at 20 µM; AID 504720; FAM/BHQ RNA-DNA oligo cleavage fluorescence, 5 h; 0.32% of 350,000 active; P0AE70; in the data active means activation above about 50%
Anthrax LF inh2 = inhibitors of Bacillus anthracis lethal factor protease. P15917. multiplex microsphere protease cleavage assay, LF. inhibition, % at 10 µM. 0.12% of 360,000 active. AID 588501; further: plate controls were buffer without enzyme for full effect and enzyme alone for no effect
Target sequence (P15917 whole entry, looked up): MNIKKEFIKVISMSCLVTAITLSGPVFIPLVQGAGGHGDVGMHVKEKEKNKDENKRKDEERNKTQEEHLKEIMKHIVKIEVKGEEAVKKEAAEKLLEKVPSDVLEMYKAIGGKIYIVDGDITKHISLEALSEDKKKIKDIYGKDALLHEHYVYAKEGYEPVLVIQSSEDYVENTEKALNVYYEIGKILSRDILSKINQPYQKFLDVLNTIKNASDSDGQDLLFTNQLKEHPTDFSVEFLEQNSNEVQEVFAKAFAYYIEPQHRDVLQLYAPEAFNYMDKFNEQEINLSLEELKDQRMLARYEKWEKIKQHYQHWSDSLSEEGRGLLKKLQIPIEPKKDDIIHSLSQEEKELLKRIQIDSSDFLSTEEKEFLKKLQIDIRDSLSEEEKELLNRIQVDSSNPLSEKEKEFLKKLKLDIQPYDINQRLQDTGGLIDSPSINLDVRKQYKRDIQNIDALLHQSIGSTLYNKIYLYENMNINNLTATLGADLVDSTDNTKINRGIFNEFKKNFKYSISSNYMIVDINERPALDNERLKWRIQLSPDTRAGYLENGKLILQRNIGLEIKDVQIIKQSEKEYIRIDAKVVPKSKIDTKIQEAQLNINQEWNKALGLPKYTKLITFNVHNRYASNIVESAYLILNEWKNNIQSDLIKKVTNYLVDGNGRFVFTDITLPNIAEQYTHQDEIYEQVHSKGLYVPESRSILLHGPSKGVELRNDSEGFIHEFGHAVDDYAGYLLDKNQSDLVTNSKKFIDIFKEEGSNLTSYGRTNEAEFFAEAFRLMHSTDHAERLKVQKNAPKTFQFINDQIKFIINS
BoNT F protease = inhibitors of Botulinum neurotoxin F light chain protease; inhibition, % at 10 µM; Multiplex microsphere protease cleavage assay, flow cytometry; AID 588497; 0.22% of 360,000 active; in the data active means inhibition above about 35%, passing the limit was not always enough; inconclusive means no clear call, values can overlap the other calls; further: plate controls were buffer without enzyme for full effect and enzyme alone for no effect
Autofluor counter = compound fluorescence in toxin protease inhibitor counterscreen | AID 624483 | fluorescence intensity (no concentration beside the values) | compound autofluorescence counterscreen, microsphere flow cytometry; active compounds read high | 3.1% of 360,000 active; in the data active means fluorescence intensity above about 16000; inconclusive means no clear call, values can overlap the other calls
An asterisk follows results filed as active; i = inactive; ? = inconclusive; . = no result given. This is a sample that favours compounds with a hit; in the whole collection about 3.9% have one here. Unless noted, no stated cut-off is given here; in the data, active means inhibition above about 30%; inconclusive means no clear call, values can overlap the other calls; inactive means below that.

SMILES	BoNT-A LC inh2	BH1578 lux ind	MazEF act	Anthrax LF inh2	BoNT F protease	Autofluor counter
CCC(C)(C)NC(=O)C(c1ccc(O)cc1)N(CCOC)C(=O)CCC(=O)Nc1nccs1 (stereo not given)	-1	-4	235*	1	2	4168
O=C(CSc1nnc2scc(-c3ccccc3)n12)c1ccc2c(c1)OCCO2	1	16	55*	-2	6	5635
Cc1ccc(C)c2c1N(Cc1ccccc1)C(=O)C21OCCO1	0	i	1	-18	?	3064
CCOCC(O)CS(=O)(=O)c1ccccn1 (stereo not given)	?	-1	-2	0	2	23197*
Cc1ccc2[nH]c3c(=O)n(CCCN4CCN(C)CC4)cnc3c2c1	-3	i	3	0	-6	23434*
O=C(/C=C/[C@H]1O[C@@H](n2ccc(=O)[nH]c2=O)[C@H](O)[C@@H]1O)NCc1ccco1	-1	.	.	-7	7	6141
COc1ccc(C(=O)NCCCN2CCCC2=O)cc1	-1	-1	10	-5	-12	4029
Cc1ccc(S(=O)(=O)/N=c2\sccn2C)cc1	0	46*	0	-3	8	4777
Cc1ccc(CNC(=O)CCNS(=O)(=O)c2ccc(C)cc2)cc1	0	-3	1	-3	?	4205
CC1CCN(S(=O)(=O)c2ccc(NC(=O)Cn3nnc(-c4ccccc4)n3)cc2)CC1	1	i	2	-10	0	19646*
CN(CC1CCCN(CCc2ccccc2F)C1)C(=O)c1cc2ccccc2o1 (stereo not given)	0	i	5	-2	-2	4355
COc1ccc(S(=O)(=O)N2CCCC(C(=O)NCc3ccco3)C2)cc1OC (stereo not given)	-3	0	-7	0	-3	6875
CC(=O)C1C(=O)c2c(cccc2[N+](=O)[O-])C1=Nc1ccc(S(N)(=O)=O)cc1 (stereo not given)	0	i	2	-1	2	2001
Cc1cc2cc(C)c3nnc(SCC(=O)Nc4ccc(S(=O)(=O)N5CCCCC5C)cc4)n3c2cc1C (stereo not given)	0	0	-46	-2	0	2154
O=C(NC1CCN(Cc2ccccc2)CC1)C1COc2ccccc2O1 (stereo not given)	1	i	3	-3	-7	4314
Cc1ccc(S(=O)(=O)Nc2nsc(N)n2)cc1	-3	2	2	-4	-10	17173*
CCCNc1c(N)n(-c2ccccc2)c(=O)[nH]c1=O	?	-1	-8	-4	8	21763*
O=C(CC1C(=O)NCCN1Cc1ccccc1C(F)(F)F)NCCN1CCCCC1=O (stereo not given)	-1	i	4	3	-4	5505
CC1CN(C2CCN(S(=O)(=O)c3ccc(F)cc3)CC2)CC(C)O1 (stereo not given)	-6	0	4	0	-10	18932*
CCc1cc[n+](/C(C(=S)Nc2cccc(C)c2)=C(/[O-])c2ccc(C)c([N+](=O)[O-])c2)cc1	32*	i	5	9	-22	3019
NC(=O)c1ccccc1NC(=O)NC1CCCCC1	?	i	-2	-3	-1	22128*
CC1=C(C(=O)Nc2ccccc2)C(c2ccc(O)cc2)N2C(=O)CSC2=N1 (stereo not given)	1	23*	8	1	21	3213
COc1ccc(Cc2c(-c3cccc(Br)c3)nc3ccc(Cl)cn23)c(C)c1	8	.	.	18	-10	7038
Cn1c(=O)[nH]c(=O)c2c1nc(CN1CCN(c3ccc(F)cc3)CC1)n2CCc1ccccc1	-4	i	2	-1	-28	8253
COc1ccc(NC(=O)c2ccccc2C)cc1	4	0	4	-1	?	3987
SMILES	BoNT-A LC inh2	BH1578 lux ind	MazEF act	Anthrax LF inh2	BoNT F protease	Autofluor counter
CCOC(=O)CCC(=O)Nc1ccccc1C(N)=O	?	-1	5	-5	-3	22534*
CCN(CC)S(=O)(=O)c1ccc(C(=O)OCC(=O)N2CCOCC2)cc1	-3	i	3	3	24	3957
O=C(N/N=C/c1c(O)ccc2ccccc12)Nc1ccccc1	.	.	-5	.	.	.
COc1cc(CNC2CCCCCC2)cc(OC)c1OC	1	0	-6	0	2	22719*
COc1ccc(-c2noc(-c3ccccc3C(=O)N3CCOCC3)n2)cc1	6	0	10	1	9	20897*
CSc1nc(SCC(=O)NC(c2ccccc2)c2ccccc2)c2c3c(sc2n1)CN(C)CC3	4	-2	-4	5	-4	16363*
Cc1ccccc1NC(=O)C1CCN(c2cnccn2)CC1	-2	-7	2	-3	-5	21599*
CCn1cc(C(=O)N2CCCC2)c(=O)c2cc(S(=O)(=O)N3CC(C)CC(C)C3)ccc21 (stereo not given)	0	i	0	0	0	4512
COc1ccc(CC(=O)NNC(=O)c2cc(Cl)ccc2OC)cc1	0	i	2	-6	-5	5001

Screening data from PubChem BioAssay.
